# Assay results published in PubChem BioAssay (EPA / NIEHS).
# Where “and” joins values, the source holds several entries; their conditions need not be identical. Identical values can stand only once. Calls of active or inactive are those of the source. The calls were made as follows: active = hit-call score of the fitted dose curve at least 0.9, where 1 is the maximum; inactive = score below 0.9.
# Read-out: Interleukin 6 (IL6), IL6 (gene 3569)
# Test: LTEA_HepaRG_IL6: Life Technologies and Expression Analysis (LTEA) Assay for Interleukin 6 (IL6) using HepaRG (AID 2283509)
# Settings: mRNA level, 48 h; actives raise or lower the signal
# Protocol: LTEA_HepaRG is a cell based, multiplexed-readout assay that uses HepaRG, a human liver cell line, with measurements taken at 48 hours after chemical dosing on a 96-well plate.LTEA_HepaRG_IL6 is one of 102 assay component(s) measured in the LTEA HepaRG cell culture assay. It is a marker of Inflammation.Data from the assay component LTEA_HepaRG_IL6 was analyzed into 1 endpoint. This assay endpoint, LTEA_HepaRG_IL6, was analyzed with bidirectional fitting relative to DMSO as the negative control and baseline of activity. Using a type of inducible reporter, measures of mRNA induction for gain or loss-of-signal activity can be used to understand regulation of transcription factor activity. To generalize the intended target to other relatable targets, this assay endpoint is annotated to the cytokine intended target family, where the subfamily is interleukins.
# A total of 1060 chemcials from the ToxCast library were tested in eight-point concentration-response experiments. Cell culture and cytotoxicity assays were conducted at Thermo Fisher Scientific's Custom Services facility (Madison, WI). A single lot of human HepaRG cells (Thermo Fisher Scientific, Frederick, MD) was used for the cell culture experiments. 96-well format collagen type I coated plates of human HepaRG cells were prepared using established methods. Briefly, cryopreserved HepaRG cells were thawed, plated at a density of approximately 100,000 cells/well in HepaRG Thaw, Plate, and General Purpose media (HPRG770, Thermo Fisher Scientific), and incubated for 48 hours. 0.5% DMSO was selected as vehicle control to balance the requisite need of DMSO in HepaRG cultures to maintain differentiation (for example, baseline metabolism, proportions of hepatocytes vs. cholangiocytes), while enabling further hepatic receptor pathway activation (for example, PXR and CAR) in response to chemical exposure. 48 hours after plating, the culture medium was replaced with HepaRG Serum-Free Incudtion Media. Cells were exposed to each test chemical in duplicate and maintained in CO2 incubators for another 48 hours. Chemical plates were thawed to room temperature and 200x concentrations of treatment groups were prepared. 8-point conentration-reponse curves were made with the highest exposure at 100 uM, followed by half-log dilutions, all in 0.5% DMSO. Each test plate contained variouse controls, induction positive controls (1mM phenobarbital), cytotoxicity positive controls ([…] aflatoxin B1), vehicle controls (0.5% DMSO), and total lysis controls (0.5% DMSO). Cell morphology images were taken using an Essen IncuCyte FLR automated microscope, with six 96-well plates imaged in about 24 minutes. Images were captured and exported and JPEG files. Spent culture media was transfered to black-well plates for the LDH assay, and remaining media was sorted at -80 C for later use. Cells were treated with RLT buffer and frozen until shipped for gene expression analysis. Total RNA was isolated from the cell suspension in 75 uL of Buffer RLT (Qiagen, Germantown, MD 20874) by Quintiles/Expression Analysis (Durham, NC) using a custom isolation procedure. Total RNA from each plate well was transferred to a preamplification plate. Fluidigm's 96.96 Dynamic ArrayTM (Fluidigm, Amsterdam, the Netherlands) technology was used for gene expression analyses by quantitative reverse transcription polymerase chain reaction (qRT-PCR, performed by Quintiles/Expression Analysis, Durham, NC)89. Standard TaqManTM Assays (Applied Biosystems/ThermoFisher Scientific, Foster City, CA) were used to assess the expression of 93 genes selected based on their selectivity and sensitivity to important hepatic receptors known to be modulated by environmental chemicals; importance in human hepatocyte functionality; and hepatotoxicity. […]
Compound,outcome,AC50
CCCOC(=O)NCCCN(C)C,inactive,
O=C(c1ccc(O)cc1O)c1ccc(O)cc1O,inactive,
c1ccc(Nc2ccccc2)cc1,inactive,
COC(=O)c1ccc(I)cc1S(=O)(=O)NC(=O)Nc1nc(C)nc(OC)n1,inactive,
COc1c(Cl)ccc(Cl)c1C(=O)O,inactive,
C=CCOC(Cn1ccnc1)c1ccc(Cl)cc1Cl (stereo not given),,73.7 µM (active)
OB(O)O,inactive,
COC(=O)CSc1cc(N=c2sc(=O)n3n2CCCC3)c(F)cc1Cl,inactive,
CCCCOC(=O)C(C)Oc1ccc(Oc2ccc(C(F)(F)F)cn2)cc1 (stereo not given),inactive,
CCOC(=O)COc1cc(-n2ncc(C(F)(F)F)c(C)c2=O)c(F)cc1Cl,inactive,
CCN(CC)C(=O)c1cccc(C)c1,inactive,
O=C(O)c1ccccc1,inactive,
S=C([S-])NCCNC(=S)[S-].[Mn+2],,5.31 µM (active)
CCOC(=O)NCCOc1ccc(Oc2ccccc2)cc1,,77.9 µM (active)
CN(C)C(=O)Nc1ccc(Cl)c(Cl)c1,inactive,
CC1(C)C(C=C(Cl)Cl)C1C(=O)OCc1cccc(Oc2ccccc2)c1 (stereo not given),inactive,
C[C@]12CC[C@@H]3c4ccc(O)cc4C[C@@H](CCCCCCCCCS(=O)CCCC(F)(F)C(F)(F)F)[C@H]3[C@@H]1CC[C@@H]2O (stereo not given in full),,13.9 µM (active)
CCCCCOC(=O)COc1cc(N2C(=O)C3=C(CCCC3)C2=O)c(F)cc1Cl,inactive,
CCC(C)OC(=O)N1CCCCC1CCO (stereo not given),inactive,
Cc1nn(C)c(Oc2ccccc2)c1C=NOCc1ccc(C(=O)OC(C)(C)C)cc1,,5.23 µM (active)

Compound,outcome,AC50
CCCN(CCC)c1c([N+](=O)[O-])cc(C(F)(F)F)c(N)c1[N+](=O)[O-],inactive,
CCOC(=O)c1ccc(O)cc1,inactive,
CCN(Cc1c(F)cccc1Cl)c1c([N+](=O)[O-])cc(C(F)(F)F)cc1[N+](=O)[O-],inactive,
CC(C)(c1ccc(O)cc1)c1ccc(O)cc1,inactive,
S=C(S)NCCNC(=S)S.[Mn+2].[S-]C([S-])=NCCN=C([S-])[S-].[Zn+2],,1.73 µM (active) and 1.92 µM (active) and 2.15 µM (active)
CCOC(=O)C(C)Oc1ccc(Oc2nc3ccc(Cl)cc3o2)cc1 (stereo not given),inactive,
CC(C)(C)[C@@H](O)[C@@H](Cc1ccc(Cl)cc1)n1cncn1,inactive,
CCOC(=O)C(C)Oc1ccc(Oc2cnc3cc(Cl)ccc3n2)cc1 (stereo not given),inactive,
CCCCOCCOCCOCc1cc2c(cc1CCC)OCO2,inactive,
CCCN(CCC)C(=O)SCC,inactive,
COCCO,inactive,
N[C@@H](Cc1cc(I)c(Oc2ccc(O)c(I)c2)c(I)c1)C(=O)O,inactive,
C[C@]12C[C@H](O)[C@H]3[C@@H](CCC4=CC(=O)CC[C@@]43C)[C@@H]1CC[C@@H]2C(=O)CO,inactive,
CC(=O)[C@H]1CC[C@H]2[C@@H]3CCC4=CC(=O)CC[C@]4(C)[C@H]3CC[C@]12C,,83.5 µM (active)
c1ccc2[nH]c(-c3cscn3)nc2c1,inactive,
C#CCOC(=O)[C@@H](C)Oc1ccc(Oc2ncc(Cl)cc2F)cc1,inactive,
CC(=O)S[C@@H]1CC2=CC(=O)CC[C@]2(C)[C@H]2CC[C@@]3(C)[C@@H](CC[C@@]34CCC(=O)O4)[C@H]12,inactive,
CCNc1nc(N)nc(Cl)n1,inactive,
CCCOC(=O)c1ccc(C(=O)OCCC)nc1,inactive,
O=C(O)C1(C(=O)Nc2ccc(Cl)cc2Cl)CC1,inactive,
